This note sets out measurements from PubChem BioAssay (EPA / NIEHS).

The source made the active and inactive calls. Rule for the calls: active = hit-call score of the fitted dose curve at least 0.9, where 1 is the maximum; inactive = score below 0.9.

The test is described as follows: ATG_RORE_CIS: Attagene CIS-FACTORIAL HepG2 Assay for human RAR-related Orphan Receptor Element (RORE) (AID 2282959). The note with it: HepG2 Attagene cis-factorial RORE reporter, mRNA; actives raise or lower the signal. How it is done: ATG_CIS is a cell-based, multiplexed-readout assay that uses HepG2, a human liver cell line, with measurements taken at 24 hours after chemical dosing in a 24-well plate.ATG_RORE_CIS is one of 52 assay component(s) measured or calculated from the ATG_CIS assay. It is designed to make measurements of mRNA induction, a form of inducible reporter, as detected with fluorescence intensity signals by Reverse transcription polymerase chain reaction (RT-PCR) and Capillary electrophoresis technology.Data from the assay component ATG_RORE_CIS was analyzed into 1 assay endpoint. This assay endpoint, ATG_RORE_CIS, was analyzed with bidirectional fitting relative to DMSO as the negative control and baseline of activity. Using a type of inducible reporter, measures of mRNA for gain or loss-of-signal activity can be used to understand the reporter gene at the transcription factor-level as they relate to the gene RORA and RORB and RORC. Furthermore, this assay endpoint can be referred to as a primary readout, because this assay has produced multiple assay endpoints where this one serves a reporter gene function. To generalize the intended target to other relatable targets, this assay endpoint is annotated to the nuclear receptor intended target family, where the subfamily is orphan.
Human liver HepG2 cells are transiently transfected with multiple reporter transcription units (MRTUs) in 6-well plates using FuGene 6 reagent (Roche; 3 ml FuGene/1 mg DNA). The MRTU constructs are regulated by a cis-regulating element (promoter). […] A major difference between the CIS and TRANS system is that in CIS activities of endogenous TFs are measured, whereas the TRANS assay evaluates changes in activities of exogenous, chimeric NR-Gal4 proteins. […] At the end of 24 hour incubation, total RNA was isolated using TriZol reagent (Invitrogen). The isolated RNA is then reverse-transcribed using oligo(dT) primer and Mo-MLV reverse transcriptase (Invitrogen) with DNAse I (Ambion) treatment for 30 min. The one-tenth of the produced cDNA was amplified by PCR using Taq DNA polymerase (Invitrogen) and two reporter sequence-specific primers. The PCR products were fluorescently labeled by primer extension with 6-arboxyfluorescein (6-FAM) 5'-labeled reporter sequence-specific primer (2 min at 95 C, 20 s at 68 C and 10 min at 72 C) and these products were digested with 5U of HpaI (New England Biolabs) for 2h at 37 C. The fragments were purified using Qiaquick PCR columns (Qiagen), analyzed on an ABI 3130xL genetic analyzer (Applied Biosystems) with peak positions identified by using a set of X-rhodamine (ROX)-labeled MapMarker1000 molecular weight standards (BioVentures). The raw capillary electrophoresis data was processed using Attagraph software (Attagene).
Consider `C=CCOC(=O)CC(C)C`, for which the call was inactive. In the case of `OCCCC(F)(F)C(F)(F)C(F)(F)C(F)(F)C(F)(F)C(F)(F)C(F)(F)C(F)(F)F`, the outcome was inactive. Turning to `Cc1ccc(S(=O)(=O)C(I)I)cc1`, the compound was classed as inactive.

On to `O=C(c1ccccc1)c1ccc(Cl)cc1`, for which the outcome was inactive. On to `CC(C)(C)c1cc(Cc2cc(C(C)(C)C)c(O)c(C(C)(C)C)c2)cc(C(C)(C)C)c1O`, for which the result was inactive. Take `OCCCCC(F)(F)C(F)(F)C(F)(F)C(F)(F)F`: the outcome was inactive. The value for `CCCCCC/C=C/CCCCCCCC(=O)O` was “inactive”; that for `CC1=CCC(=O)O1` was “inactive”.

Consider `Oc1ccc(C2(c3ccc(O)c(C4CCCCC4)c3)CCCCC2)cc1C1CCCCC1`, for which the result was inactive.

With `CC(C)CC=C(C=O)c1ccccc1`, the outcome was inactive. `O=c1cccc[nH]1`: the result was inactive. The same measure for `CN(C(=O)C(F)(F)C(F)(F)C(F)(F)F)[Si](C)(C)C`: “inactive”; for `Cc1cc(=O)[nH]c(C(C)C)n1`: “inactive”; for `NC(=O)C(F)(F)C(F)(F)C(F)(F)F`: “inactive”.

Consider `O=C(Cl)C(F)(F)C(F)(F)C(F)(F)C(F)(F)C(F)(F)C(F)(F)F`, for which the result was inactive. The value for `CCN=c1cc2oc3cc(NCC)c(C)cc3c(-c3ccccc3C(=O)OCC)c-2cc1C` was “inactive”. Take `OCCCc1cccnc1`: the call was inactive. Turning to `NC(=O)C(F)(F)C(F)(F)C(F)(F)C(F)(F)C(N)=O`, the outcome was inactive. The value for `COCCC(=O)OC` was “inactive”; that for `CCc1cccc(C)c1N(C(=O)C(=O)O)C(C)COC` (stereo not given) was “inactive”; that for `CC(C)CCCC(C)CCO` (stereo not given) was “inactive”. For `CC(C)OC=O`, the outcome was inactive. As for `CCOC(=O)CCC(C)=O`, the call was inactive. The same measure for `O=C(F)C1(F)C(F)(F)C(F)(F)C(F)(F)C(F)(F)C1(F)F`: “inactive”. `CCC(Cc1c(I)cc(I)c(N)c1I)C(=O)O` (stereo not given): the outcome was inactive. As for `COCCOCCC[Si](C)(O[Si](C)(C)C)O[Si](C)(C)C`, the call was inactive. The same measure for `CCn1c2ccccc2c2ccccc21`: “inactive”. On to `CO[Si](C)(CCC(F)(F)C(F)(F)C(F)(F)C(F)(F)C(F)(F)C(F)(F)F)OC`, for which the call was inactive.

For `C=CC(=O)OCC(F)(F)C(F)(F)C(F)(F)C(F)(F)C(F)(F)C(F)(F)C(F)(F)C(F)F`, the result was inactive.

Take `O=c1[nH]cccc1O`: the compound was classed as inactive. The value for `NC(=O)C(F)(F)C(F)(F)C(F)(F)C(F)F` was “inactive”; that for `C[C@]12CC[C@H]3C(=CCc4cc(O)ccc43)[C@@H]1CCC2=O` was “inactive”. `O=C(O)C(F)(F)C(F)(F)C(F)(F)C(=O)O`: the compound was classed as inactive. As to `CCN(CC)c1ccc2c(c1)Oc1cc(N(CC)CC)ccc1C21OC(=O)c2ccccc21`, the call was inactive. The value for `OC(O)C(F)(F)C(F)(F)F` was “inactive”; that for `CCN(CC)c1ccc(C=O)cc1` was “inactive”; that for `CC1CCCCC1` was “inactive”. Consider `N#CCCOCCC#N`, for which the call was inactive. The value for `C#CC(O)CCC` (stereo not given) was “inactive”; that for `FC(F)(F)C(F)(F)C(F)(F)C(F)(F)C(F)(F)C(F)(F)CC[Si](Cl)(Cl)Cl` was “inactive”.
